# Assay results: the supplement of paper PMC6411743
# ± gives the standard deviation of the averaged measurements. The full data set covers some 6,200 targets. This sample favours those with the largest changes.
# Compound: Nc1ncnc2c1ncn2[C@@H]1O[C@H](COP(=O)(O)OP(=O)(O)NP(=O)(O)O)[C@@H](O)[C@H]1O [adenylyl imidodiphosphate]
# Experiment: NP40-soluble protein abundance relative to vehicle (solubility fold change) (ratio); higher = more soluble protein in presence of AMP-PNP
# In short: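 In three independent experiments, Jurkat crude lysate made by Dounce homogenisation was treated for 10 min at room temperature and then 3 min at 37 °C with eight concentrations ranging from 0.1 to 10 mM. It was then solubilised with 0.8% NP40 plus benzonase for 60 min at 4 °C and ultracentrifuged. The supernatant was TMT-labelled for LC-MS/MS, and each value is the fold change against the detergent-processed vehicle for the same replicate, using vsn-normalised intensities.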
# UniProt Q14152, sequence (Q14152 whole entry): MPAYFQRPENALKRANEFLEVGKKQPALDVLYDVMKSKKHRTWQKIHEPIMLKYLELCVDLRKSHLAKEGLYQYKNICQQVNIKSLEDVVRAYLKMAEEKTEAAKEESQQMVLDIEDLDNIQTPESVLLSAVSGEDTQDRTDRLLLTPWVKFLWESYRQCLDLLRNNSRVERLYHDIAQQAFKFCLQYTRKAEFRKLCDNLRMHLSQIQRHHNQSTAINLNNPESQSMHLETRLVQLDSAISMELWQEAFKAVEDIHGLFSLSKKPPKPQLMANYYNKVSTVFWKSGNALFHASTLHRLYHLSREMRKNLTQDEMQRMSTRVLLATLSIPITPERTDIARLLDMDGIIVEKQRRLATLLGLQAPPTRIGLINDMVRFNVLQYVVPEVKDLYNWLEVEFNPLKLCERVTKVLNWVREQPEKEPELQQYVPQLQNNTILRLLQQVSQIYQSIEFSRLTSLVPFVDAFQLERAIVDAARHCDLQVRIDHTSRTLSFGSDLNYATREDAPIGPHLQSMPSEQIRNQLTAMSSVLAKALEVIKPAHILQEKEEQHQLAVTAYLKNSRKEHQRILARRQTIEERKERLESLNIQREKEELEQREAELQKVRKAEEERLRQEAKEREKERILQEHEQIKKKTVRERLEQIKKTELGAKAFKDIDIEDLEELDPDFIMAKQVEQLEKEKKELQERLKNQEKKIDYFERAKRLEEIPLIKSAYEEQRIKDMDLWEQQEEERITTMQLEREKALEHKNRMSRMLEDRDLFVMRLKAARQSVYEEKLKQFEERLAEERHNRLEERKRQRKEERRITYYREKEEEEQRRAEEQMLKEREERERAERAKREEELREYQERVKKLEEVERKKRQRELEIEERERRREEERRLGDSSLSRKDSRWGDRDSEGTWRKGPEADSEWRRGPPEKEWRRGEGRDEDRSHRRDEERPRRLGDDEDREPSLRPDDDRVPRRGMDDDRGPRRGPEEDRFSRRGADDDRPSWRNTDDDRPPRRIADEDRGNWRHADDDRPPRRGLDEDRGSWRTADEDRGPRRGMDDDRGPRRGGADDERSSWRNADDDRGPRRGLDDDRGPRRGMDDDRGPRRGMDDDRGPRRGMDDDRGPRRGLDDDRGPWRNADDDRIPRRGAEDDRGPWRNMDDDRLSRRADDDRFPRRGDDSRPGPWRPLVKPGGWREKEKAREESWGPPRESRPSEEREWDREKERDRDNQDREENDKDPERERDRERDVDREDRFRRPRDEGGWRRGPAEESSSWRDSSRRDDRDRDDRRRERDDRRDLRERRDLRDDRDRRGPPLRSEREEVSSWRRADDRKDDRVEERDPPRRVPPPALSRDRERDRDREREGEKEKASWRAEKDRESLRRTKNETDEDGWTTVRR
# UniProt Q15233, sequence (Q15233 whole entry): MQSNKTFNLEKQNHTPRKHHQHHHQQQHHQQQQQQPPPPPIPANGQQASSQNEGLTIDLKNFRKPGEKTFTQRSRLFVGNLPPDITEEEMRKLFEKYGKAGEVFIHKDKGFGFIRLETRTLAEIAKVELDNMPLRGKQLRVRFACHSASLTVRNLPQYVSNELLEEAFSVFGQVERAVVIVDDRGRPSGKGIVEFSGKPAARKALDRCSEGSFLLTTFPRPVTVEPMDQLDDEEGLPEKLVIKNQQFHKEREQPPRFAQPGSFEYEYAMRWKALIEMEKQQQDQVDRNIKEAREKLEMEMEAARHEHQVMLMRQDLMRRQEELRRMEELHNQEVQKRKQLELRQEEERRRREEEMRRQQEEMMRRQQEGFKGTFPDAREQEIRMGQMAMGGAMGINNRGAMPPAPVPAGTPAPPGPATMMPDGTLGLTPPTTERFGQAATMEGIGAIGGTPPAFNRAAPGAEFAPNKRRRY
# UniProt Q13576, sequence (Q13576 whole entry): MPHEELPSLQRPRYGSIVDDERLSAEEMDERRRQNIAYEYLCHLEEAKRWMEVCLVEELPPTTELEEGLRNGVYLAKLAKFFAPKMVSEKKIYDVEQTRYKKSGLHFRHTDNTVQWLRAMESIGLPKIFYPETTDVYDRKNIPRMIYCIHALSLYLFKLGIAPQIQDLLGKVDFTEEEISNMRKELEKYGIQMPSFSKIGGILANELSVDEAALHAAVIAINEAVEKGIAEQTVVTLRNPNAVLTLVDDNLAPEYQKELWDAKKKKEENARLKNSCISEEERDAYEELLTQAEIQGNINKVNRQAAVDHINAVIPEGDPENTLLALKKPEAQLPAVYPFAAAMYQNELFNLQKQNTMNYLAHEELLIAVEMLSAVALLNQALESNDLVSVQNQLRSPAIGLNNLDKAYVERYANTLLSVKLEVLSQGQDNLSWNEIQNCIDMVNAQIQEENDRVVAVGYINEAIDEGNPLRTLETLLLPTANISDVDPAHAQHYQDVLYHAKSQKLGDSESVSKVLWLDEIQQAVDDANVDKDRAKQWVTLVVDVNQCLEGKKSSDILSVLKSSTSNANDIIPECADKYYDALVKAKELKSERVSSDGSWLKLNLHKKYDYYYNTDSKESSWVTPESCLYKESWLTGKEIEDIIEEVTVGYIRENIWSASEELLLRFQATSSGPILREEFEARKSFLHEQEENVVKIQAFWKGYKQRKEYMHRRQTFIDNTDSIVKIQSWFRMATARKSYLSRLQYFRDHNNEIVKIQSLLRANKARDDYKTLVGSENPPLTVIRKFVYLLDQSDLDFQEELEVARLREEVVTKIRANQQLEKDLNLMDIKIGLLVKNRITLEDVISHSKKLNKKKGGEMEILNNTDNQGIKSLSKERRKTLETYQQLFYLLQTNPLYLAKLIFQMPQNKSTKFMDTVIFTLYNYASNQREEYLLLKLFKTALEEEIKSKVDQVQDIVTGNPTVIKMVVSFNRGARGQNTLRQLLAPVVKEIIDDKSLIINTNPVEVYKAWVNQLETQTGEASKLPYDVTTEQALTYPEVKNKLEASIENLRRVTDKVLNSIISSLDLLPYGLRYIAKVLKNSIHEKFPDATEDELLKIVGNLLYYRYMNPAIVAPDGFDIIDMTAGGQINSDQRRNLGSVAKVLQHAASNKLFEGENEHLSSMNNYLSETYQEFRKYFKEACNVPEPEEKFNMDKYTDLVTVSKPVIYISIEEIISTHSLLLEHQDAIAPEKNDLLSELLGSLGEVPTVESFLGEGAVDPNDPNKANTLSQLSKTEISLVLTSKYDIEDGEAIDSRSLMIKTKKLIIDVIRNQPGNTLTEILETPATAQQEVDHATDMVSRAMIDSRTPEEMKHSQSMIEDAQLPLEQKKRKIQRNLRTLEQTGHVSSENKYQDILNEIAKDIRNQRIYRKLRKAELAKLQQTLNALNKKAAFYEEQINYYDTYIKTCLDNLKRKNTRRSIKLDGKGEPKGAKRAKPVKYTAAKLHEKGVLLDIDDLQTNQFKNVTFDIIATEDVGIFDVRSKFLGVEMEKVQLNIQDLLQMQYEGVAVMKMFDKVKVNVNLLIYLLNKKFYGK
# UniProt Q8N0X4, sequence (Q8N0X4 whole entry): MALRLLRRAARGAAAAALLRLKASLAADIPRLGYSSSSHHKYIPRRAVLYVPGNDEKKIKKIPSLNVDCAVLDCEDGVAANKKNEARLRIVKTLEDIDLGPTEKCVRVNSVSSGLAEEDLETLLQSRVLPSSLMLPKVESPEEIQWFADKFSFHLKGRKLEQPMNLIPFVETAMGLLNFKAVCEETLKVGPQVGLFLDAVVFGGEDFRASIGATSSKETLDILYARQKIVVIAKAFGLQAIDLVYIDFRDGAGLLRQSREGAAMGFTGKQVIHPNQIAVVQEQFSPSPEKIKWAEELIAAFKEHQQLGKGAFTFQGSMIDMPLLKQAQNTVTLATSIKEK
# UniProt Q2NKX8, sequence (Q2NKX8 whole entry): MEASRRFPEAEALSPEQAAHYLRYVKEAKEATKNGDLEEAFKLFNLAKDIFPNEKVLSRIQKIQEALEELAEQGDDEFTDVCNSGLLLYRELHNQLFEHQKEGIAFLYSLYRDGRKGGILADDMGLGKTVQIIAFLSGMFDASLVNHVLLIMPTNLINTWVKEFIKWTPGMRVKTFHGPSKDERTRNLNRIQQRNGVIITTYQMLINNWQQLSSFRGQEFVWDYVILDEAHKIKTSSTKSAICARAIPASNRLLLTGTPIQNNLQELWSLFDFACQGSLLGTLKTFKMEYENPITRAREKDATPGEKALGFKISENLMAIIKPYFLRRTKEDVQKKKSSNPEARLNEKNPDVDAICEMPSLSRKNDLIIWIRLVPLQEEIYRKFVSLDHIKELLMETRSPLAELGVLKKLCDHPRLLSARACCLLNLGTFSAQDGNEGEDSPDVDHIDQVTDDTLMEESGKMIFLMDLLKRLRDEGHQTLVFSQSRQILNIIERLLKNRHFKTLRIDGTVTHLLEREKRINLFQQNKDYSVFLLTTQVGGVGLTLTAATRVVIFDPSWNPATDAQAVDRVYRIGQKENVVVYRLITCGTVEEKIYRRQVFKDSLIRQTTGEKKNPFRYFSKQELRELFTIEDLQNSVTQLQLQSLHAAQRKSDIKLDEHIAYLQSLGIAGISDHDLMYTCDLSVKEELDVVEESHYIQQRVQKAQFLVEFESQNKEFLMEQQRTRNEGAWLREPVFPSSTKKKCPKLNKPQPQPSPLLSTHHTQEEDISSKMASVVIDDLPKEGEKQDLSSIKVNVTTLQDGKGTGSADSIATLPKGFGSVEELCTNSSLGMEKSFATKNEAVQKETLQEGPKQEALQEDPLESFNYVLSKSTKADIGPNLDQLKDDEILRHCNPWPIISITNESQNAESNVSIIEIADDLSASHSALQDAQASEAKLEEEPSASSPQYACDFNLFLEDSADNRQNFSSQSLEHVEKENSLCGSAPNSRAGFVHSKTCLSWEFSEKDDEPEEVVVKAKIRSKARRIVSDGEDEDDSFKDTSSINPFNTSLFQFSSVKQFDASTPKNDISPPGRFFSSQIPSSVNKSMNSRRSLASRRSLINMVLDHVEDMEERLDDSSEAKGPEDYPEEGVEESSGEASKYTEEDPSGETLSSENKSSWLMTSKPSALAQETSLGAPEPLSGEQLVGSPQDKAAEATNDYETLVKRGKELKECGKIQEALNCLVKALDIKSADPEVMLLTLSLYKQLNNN
Target,NP40-soluble protein abundance (concentration: 1mM),NP40-soluble protein abundance (concentration: 2mM),NP40-soluble protein abundance (concentration: 4mM),NP40-soluble protein abundance (concentration: 6mM),NP40-soluble protein abundance (concentration: 8mM),NP40-soluble protein abundance (concentration: 10mM)
KBTBD7 (UniProt Q8WVZ9),0.977 ± 0.014,0.9633 ± 0.004,0.959 ± 0.025,0.987 ± 0.01,1.03 ± 0.018,0.988 ± 0.03
CLYBL (UniProt Q8N0X4),1.01 ± 0.016,0.978 ± 0.013,1 ± 0.02,0.982 ± 0.043,0.9692 ± 0.0037,0.9819 ± 0.0062
UniProt Q7L0J3|Q7L0J3-2,1 ± 0.032,1.05 ± 0.072,1.03 ± 0.031,1.02 ± 0.025,1.03 ± 0.033,1.02 ± 0.028
UniProt Q14197|J3KS15,1 ± 0.1,0.952 ± 0.083,0.974 ± 0.087,0.95 ± 0.13,0.978 ± 0.14,0.953 ± 0.19
UniProt Q7Z3B4|Q7Z3B4-3,0.969 ± 0.054,0.9436 ± 0.0042,1 ± 0.064,1.07 ± 0.067,1.13 ± 0.078,1.09 ± 0.11
DDX51 (UniProt Q8N8A6),1.06 ± 0.018,1.09 ± 0.02,1.15 ± 0.059,1.2 ± 0.038,1.24 ± 0.033,1.423 ± 0.014
PDCL (UniProt Q13371),0.966 ± 0.026,0.973 ± 0.039,0.969 ± 0.056,0.932 ± 0.062,0.938 ± 0.083,0.928 ± 0.082
TRAPPC5 (UniProt Q8IUR0),0.946 ± 0.055,0.933 ± 0.043,0.959 ± 0.073,1.187 ± 0.002,1.18 ± 0.043,1.12 ± 0.13
UniProt Q86UK7|Q86UK7-3|Q86UK7-2,1.03 ± 0.043,1.03 ± 0.022,1.07 ± 0.031,1.08 ± 0.038,1.1 ± 0.048,1.11 ± 0.07
UniProt Q5H8A4-5,0.979 ± 0.011,0.971 ± 0.019,0.983 ± 0.034,0.92 ± 0.01,0.9558 ± 0.0061,0.952 ± 0.016
UniProt Q8NDV3-2|Q8NDV3-3,0.953 ± 0.039,0.942 ± 0.011,0.928 ± 0.015,0.977 ± 0.0022,0.945 ± 0.025,0.944 ± 0.033
POLA2 (UniProt Q14181),0.994 ± 0.014,0.974 ± 0.028,1 ± 0.044,1.04 ± 0.03,1.02 ± 0.021,1.03 ± 0.025
UniProt Q5M775|Q5M775-2|Q5M775-3|Q5M775-4|Q5M775-5,0.945 ± 0.062,0.89 ± 0.032,0.95 ± 0.05,1.04 ± 0.032,1.01 ± 0.031,0.992 ± 0.059
UniProt Q8IYB5-2|Q8IYB5-3,0.988 ± 0.028,0.986 ± 0.011,1.01 ± 0.031,0.995 ± 0.038,0.995 ± 0.025,1.01 ± 0.015
IQGAP2 (UniProt Q13576),0.956 ± 0.027,0.935 ± 0.022,0.94 ± 0.051,0.944 ± 0.029,0.926 ± 0.039,0.932 ± 0.038
PLA2G15 (UniProt Q8NCC3),0.991 ± 0.013,0.975 ± 0.013,1.02 ± 0.03,0.986 ± 0.029,0.9922 ± 0.0084,0.979 ± 0.021
DHX38 (UniProt Q92620),1.016 ± 0.0095,1.03 ± 0.037,1.03 ± 0.012,1.01 ± 0.055,1.04 ± 0.034,1.03 ± 0.023
UniProt Q8WZA0|Q8WZA0-2,0.969 ± 0.052,0.957 ± 0.0098,0.928 ± 0.059,0.912 ± 0.044,0.921 ± 0.034,0.859 ± 0.054
EIF3A (UniProt Q14152),1.05 ± 0.029,1.08 ± 0.044,1.12 ± 0.087,1.19 ± 0.12,1.25 ± 0.12,1.38 ± 0.19
ABHD11 (UniProt Q8NFV4),1.02 ± 0.035,1.046 ± 0.0096,1.04 ± 0.023,0.995 ± 0.028,1 ± 0.02,1.01 ± 0.048
NSDHL (UniProt Q15738),0.968 ± 0.04,0.892 ± 0.058,0.93 ± 0.022,0.953 ± 0.045,0.964 ± 0.036,0.923 ± 0.028
CMIP (UniProt Q8IY22),0.986 ± 0.047,0.964 ± 0.031,0.942 ± 0.029,0.958 ± 0.046,0.935 ± 0.022,0.923 ± 0.043
UniProt Q8WUQ7|Q8WUQ7-2,1.05 ± 0.027,1.05 ± 0.027,1.09 ± 0.03,1.06 ± 0.023,1.06 ± 0.031,1.11 ± 0.063
UniProt Q14444|Q14444-2,1.12 ± 0.041,1.22 ± 0.17,1.16 ± 0.064,1.19 ± 0.13,1.19 ± 0.094,1.25 ± 0.08
KBTBD8 (UniProt Q8NFY9),0.953 ± 0.046,0.944 ± 0.043,0.955 ± 0.035,0.976 ± 0.018,0.973 ± 0.02,0.965 ± 0.025
UniProt Q8TAT6|Q8TAT6-2,0.955 ± 0.025,0.961 ± 0.022,0.968 ± 0.044,0.983 ± 0.015,0.991 ± 0.036,1.02 ± 0.025
UniProt Q13362-2|Q13362-3|Q13362-4,0.982 ± 0.017,1.04 ± 0.036,0.989 ± 0.018,0.976 ± 0.036,0.948 ± 0.018,0.966 ± 0.043
ERCC6L (UniProt Q2NKX8),0.998 ± 0.022,1.01 ± 0.036,0.993 ± 0.04,0.95 ± 0.032,0.942 ± 0.045,0.949 ± 0.064
TTC37 (UniProt Q6PGP7),0.822 ± 0.084,0.793 ± 0.14,0.791 ± 0.11,0.768 ± 0.077,0.761 ± 0.078,0.76 ± 0.079
NONO (UniProt Q15233),1.09 ± 0.048,1.17 ± 0.064,1.22 ± 0.056,1.39 ± 0.12,1.45 ± 0.15,1.56 ± 0.18
